Our source for the outcome values is PubChem BioAssay AID449749 (Broad Institute, 2010).

The structures appear in SMILES notation. The campaign covered roughly 2,100 compounds. About 1,700 (81%) were called active. So high a share suggests a set chosen from earlier hits. The list shows a part of the results. Measured potencies and affinities stand elsewhere. Results filed as inconclusive are left out. How the calls were made is not given here.

For the assay, the target named is Replicative DNA helicase DnaB (Mycobacterium tuberculosis (strain ATCC 25618 / H37Rv)) (UniProt P9WMR3). The assay can be described thus: DnaB intein splicing inhibitors, dose response, biochemical, M. tuberculosis H37Rv, cell-free fluorescence (AID 449749). Particulars: series mostly up to 38 µM.
Sequence of Replicative DNA helicase DnaB (Mycobacterium tuberculosis (strain ATCC 25618 / H37Rv)) (P9WMR3 whole entry, looked up): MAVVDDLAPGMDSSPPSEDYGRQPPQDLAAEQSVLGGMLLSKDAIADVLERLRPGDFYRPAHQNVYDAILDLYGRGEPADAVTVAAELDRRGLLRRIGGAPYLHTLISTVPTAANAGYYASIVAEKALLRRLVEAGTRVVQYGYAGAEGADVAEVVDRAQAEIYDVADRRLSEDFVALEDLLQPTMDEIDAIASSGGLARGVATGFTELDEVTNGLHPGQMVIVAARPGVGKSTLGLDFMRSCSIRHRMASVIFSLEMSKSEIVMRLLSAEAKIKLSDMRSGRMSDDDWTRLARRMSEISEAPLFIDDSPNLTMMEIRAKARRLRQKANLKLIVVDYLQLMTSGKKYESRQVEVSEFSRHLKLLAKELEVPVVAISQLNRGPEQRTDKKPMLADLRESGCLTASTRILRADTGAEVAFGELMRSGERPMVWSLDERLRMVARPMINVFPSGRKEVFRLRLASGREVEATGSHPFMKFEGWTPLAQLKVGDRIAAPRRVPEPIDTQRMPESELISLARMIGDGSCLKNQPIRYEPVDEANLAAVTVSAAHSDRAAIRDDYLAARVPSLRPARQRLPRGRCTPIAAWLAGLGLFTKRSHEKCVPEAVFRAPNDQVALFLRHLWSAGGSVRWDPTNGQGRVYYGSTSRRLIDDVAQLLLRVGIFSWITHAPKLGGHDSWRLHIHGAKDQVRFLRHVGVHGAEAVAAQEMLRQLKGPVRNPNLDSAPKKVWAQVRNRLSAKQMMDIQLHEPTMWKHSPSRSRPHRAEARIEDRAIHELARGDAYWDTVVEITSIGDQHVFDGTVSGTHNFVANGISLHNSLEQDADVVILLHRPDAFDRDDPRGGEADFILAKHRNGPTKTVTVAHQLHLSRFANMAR
For the compound `OCCNC(=S)Nc1ccc2nsnc2c1`, the outcome was inactive.

On to `CCCCNC(=O)c1c(N)n(Cc2ccc3c(c2)OCO3)c2nc3ccccc3nc12`, for which the compound was classed as inactive.

`Cc1ccsc1C=Nc1ccc(O)cc1`: the call was inactive.

As for `C=CCn1c(N)c(C(=O)Nc2cccc(C)c2)c2nc3ccccc3nc21`, the result was inactive.

As to `CN1/C(=C/C(=O)c2nc(S(C)(=O)=O)ncc2Cl)C(C)(C)c2ccccc21`, the outcome was inactive.

For `ONc1cccnc1-n1nc(C(F)(F)F)cc1C(F)(F)F`, the compound was classed as inactive.

Turning to `CCCCCn1c(N)c(C(=O)NCc2cccs2)c2nc3ccccc3nc21`, the compound was called inactive.

As to `O=[N+]([O-])c1cncc([N+](=O)[O-])c1Nc1cccc(O)c1`, the outcome was inactive.

For the compound `CCOc1ccc2c(c1)-c1c(ssc1=S)C(C)(C)N2`, the compound was classed as inactive.
